In PubChem BioAssay (NCI):
The panel holds about 79,000 compounds, 15% with a hit somewhere; the sample as a whole holds those more often. A number with no mark means an inactive call. The source made the active and inactive calls. Rule as the data show it: active = growth inhibition above about 70%; inactive = the rest.

Test: NCI Yeast Anticancer Drug Screen. Data for the bub3 strain (AID 167)
Conditions: S. cerevisiae bub3 mutant strain, at 50.0 µM (retest, dose inferred, filed as 5.0), active compounds read high
How it was run: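 In this screen, a yeast mutant lacking normal mitotic checkpoint function is challenged with compound. Relative growth versus vehicle gives the inhibition value.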

Structure (SMILES)	growth inhibition
CCCCCCCCCCC(NC(C)=O)(C(=O)OCC)C(=O)OCC	98% (active)
Cc1nc2c(cnn2C)cc1CCc1ccccc1	78% (active)
CCc1cccc(C)c1NC(=O)C(=O)CC(=O)c1ccccc1Cl	-2%
COc1nc(N)c(N=O)c(OCc2ccccc2)n1	98% (active)
O=C1O/C(=C2\OC(=O)c3ccccc32)c2ccccc21	2%
Cc1ccc(O)c(C(C)(C)c2ccccc2)c1	95% (active)
CCOC(=O)NN(C(=O)OCC)c1ccc(N=Nc2ccc(OC)cc2)n1C	78% (active)
S=C(NCc1ccccc1)[S][Sb]([S]C(=S)NCc1ccccc1)[c]1ccccc1	93% (active)
O=CCCCc1cc2c(cc1Br)CCC2	92% (active)
CCC(C)CNCCCCCNc1cc(OC)cc2cccnc12 (configuration not stated)	75% (active)
CNC(=O)NC(c1cc(OC)c(OC)c(OC)c1)c1cc2c(cc1O)OCO2 (configuration not stated)	-4%
CCCCCCCSCc1nc2ccccc2c(C)[n+]1[O-]	99% (active)
Cc1[nH]c(=O)[nH]c(=O)c1CN(C)Cc1cc(Cl)cc(Cl)c1O	46%
O=C(N/C(=C\c1cccc([N+](=O)[O-])c1)c1nc2ccccc2s1)c1ccccc1	98% (active)
CC1NS(=O)(=O)N(C)C1=O (configuration not stated)	16%
Cc1csc2[n+]1C(=O)/C(=C\c1ccc([N+](=O)[O-])cc1)S2	76% (active)
CC(C)c1ccc2c(c1)CCC1C(C)(C(=O)O)CCCC21C (configuration not stated)	97% (active)
COc1ncnc2nc(SC)[nH]c12	-4%
CCN(CC)C(=O)CCCCC(=O)OC(C)C	-10%
CC(=O)O/N=C1/CCC2C3CC=C4CC(OC(C)=O)CCC4(C)C3CCC12C (configuration not stated)	74% (active)
Clc1ccc(CNc2ccc(Br)cc2)cc1	86% (active)
Cc1cnc(C#N)c(C#N)n1	-1%

Same assay, conditions: S. cerevisiae bub3 mutant strain, at 50.0 µM, active compounds read high

Structure (SMILES)	growth inhibition
O=C(O)CCCCCCCCCCOc1ccc(Cl)cc1Cl	99.3% (active)
C=C(CN1CCCC1)C(=O)c1ccc(OC)cc1	-12%
CNC(=O)OCc1c(COC(=O)NC)c(-c2ccc(OC)cc2)n2c1CCC2	48.4%
CCCCC(=S)N1CCN(c2ccccc2)CC1	81.7% (active)
CCN(CC)C(=S)N/N=C/c1cc(OC)ccc1O	61.5%
COc1ccc2c(c1)CN1C(CCC3c4ccccc4NC31)C2 (configuration not stated)	61.6%
CCCCC(=O)N/N=C(\C)[C@]1(O)Cc2c(O)c3c(c(O)c2[C@@H](OC2CC(N)C(O)C(C)O2)C1)C(=O)c1c(OC)cccc1C3=O (some centres not stated)	98.5% (active)
C=C1C(=O)C23OC2C1CCC(=O)C1(C)CC[C@H](OC(C)=O)C(C)(C)[C@H]1CC3O (some centres not stated)	99.2% (active)
Cc1nc(N)sc1N=Nc1ccc(Cl)cc1Cl	81.7% (active)
O=C(O)c1cc2c3ccccc3sc2c2ccccc12	19.7%
COc1ccc2c(c1)C(Br)CCC(Br)C2=O (configuration not stated)	88.7% (active)
Cc1cc(OCCl)ccc1[N+](=O)[O-]	19.9%
COC(=O)c1nnc(C(=O)OC)c2c1[nH]c1ccccc12	42.9%
O=S(Nc1ccccc1Br)c1ccccc1 (configuration not stated)	16.9%
Cc1c2c(c(C)c3c1OC(C)(C)CC3)OC(C)(C)CC2	11.2%
O=c1cc(CSc2ccc(Cl)cc2)occ1O	11.9%
Cc1ccc2c(c1)[n+]([O-])c(N)n[n+]2[O-]	43.1%
CC(=O)c1c2c(cc3c1CC1(C3)Cc3cc4c(c(C(=O)O)c3C1)CCC4)CCC2 (configuration not stated)	83.5% (active)
CCCCCCCCCCC(NC(C)=O)(C(=O)OCC)C(=O)OCC	94.5% (active)
Cc1nc2c(cnn2C)cc1CCc1ccccc1	76.1% (active)

Structure (SMILES)	growth inhibition
CCc1cccc(C)c1NC(=O)C(=O)CC(=O)c1ccccc1Cl	24.4%
COc1nc(N)c(N=O)c(OCc2ccccc2)n1	91.6% (active)
O=C1O/C(=C2\OC(=O)c3ccccc32)c2ccccc21	5.25%
Cc1ccc(O)c(C(C)(C)c2ccccc2)c1	99.5% (active)
CCOC(=O)NN(C(=O)OCC)c1ccc(N=Nc2ccc(OC)cc2)n1C	74% (active)
S=C(NCc1ccccc1)[S][Sb]([S]C(=S)NCc1ccccc1)[c]1ccccc1	84.5% (active)
O=CCCCc1cc2c(cc1Br)CCC2	77.5% (active)
CCC(C)CNCCCCCNc1cc(OC)cc2cccnc12 (configuration not stated)	90.3% (active)
CNC(=O)NC(c1cc(OC)c(OC)c(OC)c1)c1cc2c(cc1O)OCO2 (configuration not stated)	-1.6%
CCCCCCCSCc1nc2ccccc2c(C)[n+]1[O-]	98% (active)
Cc1[nH]c(=O)[nH]c(=O)c1CN(C)Cc1cc(Cl)cc(Cl)c1O	30.1%
O=C(N/C(=C\c1cccc([N+](=O)[O-])c1)c1nc2ccccc2s1)c1ccccc1	97.8% (active)
CC1NS(=O)(=O)N(C)C1=O (configuration not stated)	8.55%
Cc1csc2[n+]1C(=O)/C(=C\c1ccc([N+](=O)[O-])cc1)S2	46.9%
CC(C)c1ccc2c(c1)CCC1C(C)(C(=O)O)CCCC21C (configuration not stated)	97.8% (active)
COc1ncnc2nc(SC)[nH]c12	99.7% (active)
CCN(CC)C(=O)CCCCC(=O)OC(C)C	-7.2%
CC(=O)O/N=C1/CCC2C3CC=C4CC(OC(C)=O)CCC4(C)C3CCC12C (configuration not stated)	41.5%
Clc1ccc(CNc2ccc(Br)cc2)cc1	85.2% (active)
Cc1cnc(C#N)c(C#N)n1	13.2%
